± gives the standard deviation.
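Further: 1 nM active piRISC with 0.1 nM target library at 33 °C single turnover.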

For the first assay, the system named is MILI (PIWIL2) piRISC loaded with L1MC piRNA (26 nt). In words: pre-steady-state target cleavage rate (min^-1); guide: L1MC piRNA 5'p-UAACUAAAUACUAUGCAAGCUGUAGG; MIWI and MILI are mouse PIWI proteins and EfPiwi is from a freshwater sponge; tags in brackets are library labels; higher = faster piRNA-guided slicing of the target. The following applies: auxiliary factor: 500 nM mouse GTSF1. The essentials: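 At 33 °C in HEPES–potassium acetate buffer, a transcribed, DNA-blocked target RNA library […] was exposed for 0–8 or 0–960 min to 1 nM active affinity-purified piRISC carrying a single synthetic guide, with or without 500 nM GTSF1 partner protein. Uncleaved targets were sequenced and normalised to depth and to weakly complementary targets. With three trials pooled and k3 capped at 0.0001 min^-1, a burst-and-steady-state fit produced the pre-steady-state cleavage rate.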
On to UCCUGGAUGUGCUUGCUUAGUAUUUACUUA, for which the “pre-steady-state target cleavage rate” value is 0.0644 ± 0.015.
Consider UCCUGGAUGUCGAUGCAUAGUAUAUUGUUA, for which the “pre-steady-state target cleavage rate” value is 0.0249 ± 0.008.
The same measure, in the same setting: then UCCUGGAUGUCCAUGCAUAGAAUUUAGUUA, with 0.0111 ± 0.0048; and UCCUGGAACACGUUGCAUAGUAUUUAGAAA, with 0.187 ± 0.034.
Same read-out and setting: in the case of UCCUGGAUGUCGAUGCAUAGUAUAAAGUUA it was 0.0643 ± 0.016; in that of UCCUGGAUGUCGAAGCAUAGUAUUUAGUGUA, 0.035 ± 0.012; in that of UCCUCCUACAGCUUGCUAAGUAUUUAGUAA, 0.0708 ± 0.013.
As for UCCUGGAAGUCCUUGCAUAGUAUUUUCAAA, the “pre-steady-state target cleavage rate” value worked out at 0.0197 ± 0.0079.
For the sequence UCCUCCUACAGCUUGCAUAGAAUUUUCAAA, the “pre-steady-state target cleavage rate” value came out at 0.0466 ± 0.015.
Consider UCCUGGAUGUGCUUGCAUAGUAUUUCGUUA, for which the “pre-steady-state target cleavage rate” value was 0.0261 ± 0.0098.
For the sequence UCCUGGAUCAGCUUGCAUAGUAAUUUCAAA, the “pre-steady-state target cleavage rate” value was determined as 0.042 ± 0.016.
Take UCCUGGAUGAGCUUGCAUAGUAUUAUGAAA: the “pre-steady-state target cleavage rate” value turned out to be 0.00473 ± 0.0045.
With UCCUGGAUCAGCAAGCAUAGUAUUUAGAAA, the “pre-steady-state target cleavage rate” value was determined as 0.101 ± 0.013.
Take UCCUGGAACAGCUUGCAUAGUAAAAAGAAA: the “pre-steady-state target cleavage rate” value came to 0.0185 ± 0.0077.
In the case of UCCUGGAUCAGCUUGCAAAGUAUUUAGAAA, the “pre-steady-state target cleavage rate” value came out at 0.0827 ± 0.015.
For the sequence UCCUGGAUGUCCUUGCAUUGUAUUUUGUUA, the “pre-steady-state target cleavage rate” value came to 0.0388 ± 0.013.
Regarding UCCUCCUACUCGUUGCAUAGUAUUUACAAA, the “pre-steady-state target cleavage rate” value is 0.0372 ± 0.012.
For the sequence UCCUGGAUCAGCUACGAUAGUAUUUAGUAA, the “pre-steady-state target cleavage rate” value was determined as 0.0254 ± 0.0088.
Still for that read-out and setting: then UCCUGGAUCAGCUUGCAUAGUAUUAGUUA, with 0.141 ± 0.018; and UCCUGGAACAGCUUGCAUAGUAAAAUCAAA, with 0.0152 ± 0.008.
With UCCUCCUAGUGCUUGCAUAGUAUUUUCAAA, the “pre-steady-state target cleavage rate” value is 0.0158 ± 0.0057.
For the sequence UCCUGGAUCAGGUUGCAUAGUAUUUACAAA, the “pre-steady-state target cleavage rate” value was 0.0312 ± 0.011.
For the sequence UCCUCCUACAGCUACGAUAGUAUUUAGUAA, the “pre-steady-state target cleavage rate” value was 0.174 ± 0.024.
With UCCUGGAUGUCGUUGUCAUAGUAUUUAGUUA, the “pre-steady-state target cleavage rate” value was 0.00743 ± 0.0049.
On to UCCUGGAUGAGCUUGCAUAGAAUUUAGUAA, for which the “pre-steady-state target cleavage rate” value stood at 0.0264 ± 0.011.
UCCUGGAACAGCUUGCAUAGUUAAUAGUAA: the “pre-steady-state target cleavage rate” value is 0.0133 ± 0.0056.
Regarding UCCUGGUACAGCUUGCAUAGUAUAUAGAUA, the “pre-steady-state target cleavage rate” value stood at 0.014 ± 0.0071.
The same measure, in the same setting: in the case of UCCUGGAUGAGCUUGCAUAGUAUAUUAGUUA it was 0.158 ± 0.017.
As to UCCUGCUACAGCUUGCAUUCAAUUUAGUUA, the “pre-steady-state target cleavage rate” value came out at 0.00485 ± 0.0037.

Still in this assay, the particulars now being: auxiliary factor: none (no GTSF1).
Regarding UCCUGGAUGUCGAACGAUAGUAUUUAUGUUA, the “pre-steady-state target cleavage rate” value is less than 0.0001.
Still for that read-out and setting: then UCCUGGAUGUCGAUGCAUACUAUUUAGAUA, with less than 0.0001; and UCCUGGAUGUCCUUGCAUACAAUUUAGUUA, with 0.00248 ± 0.0024.
For the sequence UCCUGGAUGUCGAACCAUAAUAUUUAGUUA, the “pre-steady-state target cleavage rate” value is less than 0.0001.
In the case of UCCUGGAUGUCGAACGUAUGUUUUAGUUA, the “pre-steady-state target cleavage rate” value was less than 0.0001.
UCCUGGAUGUCGAACCAUAGUAUUAAGUAA: the “pre-steady-state target cleavage rate” value was less than 0.0001.
Consider UCCUGGAUGUCGAACGUUAGUAUUUACGUUA, for which the “pre-steady-state target cleavage rate” value is less than 0.0001.
As for UCCUGGAUGUCGUUGCAUACAAUUUAGUUA, the “pre-steady-state target cleavage rate” value came out at 0.00319 ± 0.0024.
Still for that read-out and setting: in the case of UCCUGGAUGUCGAAGCUUAGUAUUUUGUUA it was less than 0.0001.
On to UCCUGGAUGUCGAACGUAAGUAUUUAGUUUA, for which the “pre-steady-state target cleavage rate” value was less than 0.0001.
The same measure, in the same setting: then UCCUGGAUGUCGAACCAUAGUAUUAGUUA, with less than 0.0001.

The values are drawn from the supplement of paper PMC10338343.
